Results on 13 sequences are retold here after paper PMC9426499.

In this test the target is ParRC(pCW3) (Clostridium perfringens plasmid pCW3, UniProt Q1PLJ8 1-87). Put plainly: SPR; high values mean tight binding. The settings on record: protein: recombinant; tags: C-terminal His6; chain copies: 4; label: 3' 20-nt overhang of comp strand annealed to immobilized 5'-biotin ReDCaT linker; dsDNA, one strand shown. Background: Surface plasmon resonance follows binding to a sensor surface in real time, without labels.
As to AAAAAACATCACAATTTTACATAATAGAAA, the binding signal was determined as 311 RU. Under TTTTGCAAGTAAAAAACATCACAATTTTAC stands 217 RU. Take ATTTTACGGAAAATGCTTGATTTAGATTGA: the binding signal came out at 9.2 RU. As for AATTAAAAACATCACAATTTTACGTAATGA, the binding signal is 256 RU.

On to CATAAACATCACAATTTTACGTAATTTAGA, for which the binding signal is 348 RU. The same measure for AATATAAAAACATAAACATCACAATTTTAC: 155 RU. Turning to ATCACAATTTTACGTAATGACAGTTTGTTG, the binding signal is 54.7 RU. AATTTTACATAATAGAAAGGATTGATAAAA: the binding signal was determined as 3.1 RU.

In the case of ACAATTTTACGTAATTTAGATTTTGCAAGT, the binding signal was 48.4 RU. As for ACAATTTTACATAATAGAAAGGATTGATAA, the binding signal came to 4.3 RU. Under GTAATTTAGATTTTGCAAGTAAAAAACATC stands 42.6 RU; under AAAATGAAAAAAACATCACAATTTTACGGA, 250 RU. Under AAACATCACAATTTTACGGAAAATGCTTGA stands 282 RU.
